Sampled rows, rich in hits. Any-hit rate of the full collection: about 10%.
Six1-Eya2 blk: inhibitors of human Six1/Eya2 interaction | activity change, % (test concentration not listed) | AlphaScreen GST-Six1/His-Eya2 binding, biochemical; active compounds read low | Q15475+O00167 | 0.56% of 360,000 active; in the data active = activity change below about -65%; inconclusive = mostly about -30% to -63%; also: % is scaled to controls: 0 for no effect and ±100 for the full control effect
Target sequence (O00167 whole entry, looked up): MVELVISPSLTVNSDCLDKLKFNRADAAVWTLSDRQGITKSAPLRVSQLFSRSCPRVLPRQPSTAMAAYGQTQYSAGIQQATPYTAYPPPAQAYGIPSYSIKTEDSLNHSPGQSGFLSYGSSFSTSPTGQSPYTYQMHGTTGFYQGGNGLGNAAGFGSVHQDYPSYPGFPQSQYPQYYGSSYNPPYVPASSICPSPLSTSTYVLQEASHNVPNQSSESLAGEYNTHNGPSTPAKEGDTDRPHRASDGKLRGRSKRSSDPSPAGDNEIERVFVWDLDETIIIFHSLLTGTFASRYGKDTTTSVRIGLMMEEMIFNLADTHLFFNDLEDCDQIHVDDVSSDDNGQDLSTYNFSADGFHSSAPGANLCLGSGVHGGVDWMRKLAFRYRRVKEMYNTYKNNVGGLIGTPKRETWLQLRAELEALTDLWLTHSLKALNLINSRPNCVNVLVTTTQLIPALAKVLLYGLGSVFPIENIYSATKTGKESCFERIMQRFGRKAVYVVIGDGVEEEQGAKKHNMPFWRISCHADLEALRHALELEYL
Target sequence (Q15475 whole entry, looked up): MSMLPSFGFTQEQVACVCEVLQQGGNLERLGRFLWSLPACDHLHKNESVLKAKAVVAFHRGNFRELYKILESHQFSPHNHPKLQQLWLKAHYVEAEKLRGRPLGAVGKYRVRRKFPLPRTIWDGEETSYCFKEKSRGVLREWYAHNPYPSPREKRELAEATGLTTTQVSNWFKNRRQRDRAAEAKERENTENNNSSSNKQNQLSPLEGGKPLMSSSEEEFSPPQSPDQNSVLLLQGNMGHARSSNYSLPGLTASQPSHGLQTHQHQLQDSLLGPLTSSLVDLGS
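GST-Six1 + His-Eya2 (5X stock: 250/500 nM); Tris pH 8.0, 300 mM NaCl, 0.05% BSA, 0.02% Tween 20; GSH donor/Ni acceptor beads; 1 h 37 °C dark; AlphaScreen readout.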
JMJD2A Tudor: blocks the human JMJD2A Tudor domain; O75164; AlphaScreen JMJD2A-Tudor / H3K4me3 peptide binding; Potency, µM (highest dose often 114 µM), for the others: at the highest dose activity change, negative = inhibition, usual class: inhibitors; 4.4% of 390,000 active; also: potency is read from the fitted curve at half-maximal effect; % is scaled to controls: 0 for no effect and ±100 for the full control effect; nearly all actives have a fitted effect of over 50% in size
HP1b chromo inh: blocks HP1-beta chromodomain binding to methylated histone tails; Potency, µM (top dose mostly 114 µM), without a hit: at the top dose activity change, negative = inhibition, usual class: inhibitors; P83916; AID 540317; 0.56% of 390,000 active; AlphaScreen HP1-beta / biotin-H3K9me3 peptide binding; also: potency is read from the fitted curve at half-maximal effect; nearly all actives have a fitted effect of over 70% in size
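HP1-beta protein (50 nM final) preincubated 30 min at room temperature with biotinylated H3(1-18)K9me3 peptide (50 nM) in PBS pH 7.4, 0.01% Tween-20, then compound added for 30 min. AlphaScreen streptavidin donor/nickel chelate acceptor beads (10 ug/mL final), 30 min dark, luminescence read.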
G9a inh: blocks human histone lysine methyltransferase G9a. Q96KQ7. 8.8% of 350,000 active. G9a H3K9 monomethylation, AlphaScreen, 2 h. Potency, µM (series often up to 102 µM), for the others: at the top dose activity, negative = inhibition, hits mostly inhibitors; also: potency is read from the fitted curve at half-maximal effect; % is scaled to controls: 0 for no effect and ±100 for the full control effect; nearly all actives have a fitted effect of over 75% in size
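Using a bead-based AlphaScreen, monomethylated H3K9 product from 2 h room-temperature reactions (G9a 20 nM, peptide 500 nM, SAM 20 uM) was detected with 0.5 ug/mL rabbit anti-H3K9me1 antibody.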
BAZ2B block: inhibitors of human BAZ2B bromodomain | Q9UIF8 | AID 504333 | Potency, µM (doses to about 114 µM), for inactives: at the top dose activity change, negative = inhibition, most hits filed as inhibitors | AlphaScreen BAZ2B-H3K14Ac peptide displacement | 4.4% of 360,000 active; also: potency is read from the fitted curve at half-maximal effect; % is scaled to controls: 0 for no effect and ±100 for the full control effect; nearly all actives have a fitted effect of over 60% in size
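Compounds, titrated to a top concentration of 110 uM, were incubated 30 min at room temperature with preformed BAZ2B/acetyl-K14 H3 peptide complex (50 nM each). Proximity signal was measured by AlphaScreen after 20 min with beads.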
CtBP-E1A blk: inhibitors of CtBP/E1A interaction; 0.49% of 340,000 active; AlphaScreen GST-E1A/His-CtBP binding, 1536-well; active compounds read low; AID 651724; activity change, % (test concentration not listed); in the data active = activity change below about -65%; inconclusive = mostly about -30% to -63%; also: % is scaled to controls: 0 for no effect and ±100 for the full control effect
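AlphaScreen with 125 nM GST-E1A and 125 nM His-CtBP (5X stocks) in Tris pH 8.0, 300 mM NaCl, BSA, Tween 20, TCEP. Compounds preincubated 2 h at 37 deg C, then glutathione donor/nickel acceptor beads added for 1 h at 37 deg C in dark.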
An asterisk follows results filed as active; ? = inconclusive; . = no result shown; [ ] = remark or other dose. Unless noted, calls follow the shape of the dose curve; as a rule, active = well fitted inhibition curve with a large enough effect; inconclusive = small, poorly fitted or top-dose-only effect; inactive = no such curve, though single readings can be large or run the other way.

SMILES	Six1-Eya2 blk	JMJD2A Tudor	HP1b chromo inh	G9a inh	BAZ2B block	CtBP-E1A blk
O=[N+]([O-])c1cc(C(F)(F)F)ccc1NCCCCNS(=O)(=O)c1ccc(Cl)cc1	-8	?	?	?	?	19
CCN1CCN(c2ccc(S(=O)(=O)N3CCCCC3)cc2NC(=O)c2ccc([N+](=O)[O-])s2)CC1	-4	?	?	10µM*	-7%	-2
COc1ccc(Cl)cc1NC(=O)Cn1nnc2sc(-c3ccccc3)cc2c1=O	.	-24%	19%	1%[59 µM]	-26%	.
COc1ccc(NC(=O)CNCCC2=CCCCC2)cc1	0	-16%	1%	-5%[12.7 µM]	7%	4
CCCCn1c(/C=C/c2ccco2)nc2ccccc21	-4	-21%	27%	8.9µM*	-22%	1
CCN1CCCC1CNS(=O)(=O)c1cccc(C(F)(F)F)c1 (centres undefined)	7	1%	17%	45µM*	2%	1
CNc1ccc(Br)cc(C(=O)/C=C/c2ccc(Cl)cc2Cl)c1=O	-6	56µM*	?	35µM*	?	0
O=C(Nc1ccc[n+](CC(=O)c2cccc3ccccc23)c1)c1ccccc1	-5	-29%	5%	40µM*	14%	-6
COCCCn1c(SCC(=O)Nc2ccc(NC(C)=O)cc2)nc2sc3c(c2c1=O)CCC3	46	-14%	0%	45µM*	-14%	1
O=C(CSc1nc2c([nH]c3ccccc32)c(=O)n1-c1ccc(F)cc1)N1CCCc2ccccc21	.	-14%	0%[57 µM]	10%[59 µM]	3%	.
CCOCCCN(Cc1ccco1)C(=O)c1cc2c(s1)-c1c(C)cccc1OC2	.	104%	143%	133%[59 µM]	86%	.
COC(=O)C1=C(C)NC(=S)NC1c1ccc(-c2ccccc2C(=O)OC)o1 (centres undefined)	-5	-29%	5%	8.9µM*	-39%	-2
Cc1ccc(CCNC(=O)c2cc(C)nc3c2c(C)nn3-c2ccc(C)cc2)cc1	.	-2%	16%	-5%[59 µM]	12%[57.1 µM]	.
Cc1ccc(-n2c(=O)[nH]c3cc(C(=O)NCc4ccccc4)ccc3c2=O)cc1	.	-9%	14%	-28%[59 µM]	3%	.
Cc1cc(O)c(-c2cc(C(=O)Nc3ccc(S(=O)(=O)N4CCOCC4)cc3)[nH]n2)cc1C	?	-11%	1%	32%[59 µM]	-3%	-72*
Cc1ccc(C)c(CSc2nnc3[nH]c(=O)cc(C)n23)c1	.	-7%	31%	3%[59 µM]	-1%	.
N#C[C@H]1[C@H](c2ccccc2)[C@](C#N)(C(=O)c2ccccc2)[C@@H]2C=Cc3ccccc3N21	.	.	.	25µM*	28µM*	.
C[C@](N)(Cc1ccc(O)cc1)C(=O)O	.	.	.	0%[59 µM]	.	.
O=S(=O)(c1ccc(C2CCCCC2)cc1)N1CCN(c2cc(Cl)ccc2Cl)CC1	.	-1%	7%	2%[59 µM]	-8%	.
CCCCN(CC)C(=O)Cn1c(=O)n(-c2ccc(OCC)cc2)c(=O)c2c3c(sc21)CCC3	.	-15%	24%	-50%[59 µM]	-2%	.
C=CCc1cc(Cl)ccc1OCCNCCCOC	4	2.5µM*	?	20µM*	3%	0
CN1CCN(CCC(=O)N/N=C/c2ccccn2)CC1	-1	7.9µM*	7%	1.3µM*	?	-3
N=C1C=CC(=C(c2ccc(N)cc2)c2ccc(N)cc2)C=C1	-24	7.1µM*	?	.	.	0
Cc1ccnc(NC(c2ccccc2F)c2ccc3cccnc3c2O)c1 (centres undefined)	.	13µM*	7%	?	25µM*	.
O=C(Cn1nnc(-c2ccc(F)cc2)n1)N1CCCCC1	-4	7%	30%	22%	-16%	1
SMILES	Six1-Eya2 blk	JMJD2A Tudor	HP1b chromo inh	G9a inh	BAZ2B block	CtBP-E1A blk
COc1ccc(N2CC(O)=C(c3nc(-c4ccc(F)cc4)cs3)C2=N)cc1Cl	-11	40µM*	-6%	23%	-3%	-22
CC(Sc1nc(N2CCOCC2)c2c(c1C#N)CC(C)(C)OC2)C(=O)O (centres undefined)	9	-6%	18%	50µM*	-12%	-5
Cc1ccc(-c2csc(Nc3ccccn3)n2)cc1	-11	-22%	21%	?	?	-5
COc1cccc(NC(=O)Cn2c(=O)n(-c3cccc(OC)c3)c(=O)c3c4c(sc32)CCCC4)c1	.	-6%	27%	0%[59 µM]	1%	.
COc1ccccc1CCNC(=O)C1(c2cccs2)CCOCC1	.	-8%	12%	-2%[59 µM]	-2%	.
COc1cccc(Nc2nnc(SCN3C(=O)c4ccccc4C3=O)s2)c1	1	-8%	37%	?	1%	6
COc1ccc(C2C(C(N)=O)=C(C)Nc3nc(CCCO)nn32)c(OC)c1 (centres undefined)	.	-6%	26%	5%[59 µM]	2%	.
COc1ccc(CCNC(=O)CSC2=NS(=O)(=O)c3cc(Cl)ccc3N2)cc1OC	8	-1%	-9%	-40%	6%	-3
CC(C)CC(=O)n1nc(-c2ccco2)nc1NCc1ccc(Cl)cc1	.	1%	19%	-8%[59 µM]	0%	.
O=C(O)CN1C(=O)/C(=C\c2cc(Br)ccc2OCc2ccccc2F)SC1=S	-5	50µM*	-11%	40µM*	56µM*	.
COc1ccc(-n2c(SCC(=O)c3ccccc3)nc3c([nH]c4ccccc43)c2=O)cc1	.	-16%	18%[57 µM]	3%[59 µM]	3%	.
CCN(c1ccccc1)c1nnc(NC(=O)Nc2ccc(C)cc2)s1	.	3%	45%	-45%[59 µM]	1%	.
CCOCc1nnc(NC(=O)CSc2ccccc2)s1	5	4%	25%	-2%[12.7 µM]	7%	-1
S=c1[nH]nc2sc3ccccc3n12	-6	1.1µM*	-31%	.	.	-3
CCC(C)(C)n1nnnc1C(c1ccc2ncccc2c1)N1CCN(c2nc3ccccc3s2)CC1 (centres undefined)	-17	-36%	2%	?	-10%	-12
CC(C)CN(CC(C)C)C(=O)c1cccc(S(=O)(=O)N2CCc3ccccc32)c1	2	45µM*	-17%	79µM*	-15%	4
CN1CCN(C(c2ccc(C(F)(F)F)cc2)c2cc(Cl)c3cccnc3c2O)CC1 (centres undefined)	.	.	.	11µM*	40µM*	.
Cc1cc(C)c(S(=O)(=O)/N=C2\C=C(NS(=O)(=O)c3ccccc3)C(=O)c3ccccc32)c(C)c1	4	13µM*	?	6.3µM*	5.6µM*	-2
Cc1c(Cl)ccc2c1NC(=O)[C@]21N[C@@H](Cc2ccccc2)[C@H]2C(=O)N(c3ccc(F)cc3)C(=O)[C@H]21	-5	-29%	12%	1.6µM*	?	-5
CCCCN(C(=O)CSc1nnc(-c2ccc(Cl)cc2)o1)c1c(N)n(CC(C)C)c(=O)[nH]c1=O	10	-12%	6%	1µM*	0%	-10
Cc1cc2c(s1)c1cnn(Cc3cccc4cccnc34)c(=O)c1n2C	.	-24%	.	.	.	.
C/C(CC(C)C)=N\Nc1ccc(S(N)(=O)=O)cc1[N+](=O)[O-]	-11	?	-8%	?	.	-18
COc1ccc(-n2c(CCC(=O)O)ccc2-c2ccccc2)cc1	-13	-20%	14%	50µM*	?	.
